Test results taken from the supplement of paper PMC11219838.
Values without a mark were called inactive.

These compounds were tested on Meloidogyne hapla J2 (assay: proportion of mobile M. hapla J2 relative to DMSO control (fraction of DMSO control); higher = more viable, less nematicidal, active = 0.7 or less). Settings: 60 µM; 5 days; temperature: 20 °C.
Experimental: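 DODA library (846 commercial 1,3,4- and 1,2,4-oxadiazole compounds plus commercial nematicide controls) screened at a single dose of 60 µM (0.6% DMSO) in 96-well plates, two biological replicates. Read-outs: C. elegans N2 L1 survival/reproduction score at day 6, 20 °C (0: 0-10 worms, 1: 11-20, 2: 21-50, 3: >50, 4: overgrown/starved). C. elegans daf-2 dauer, D. dipsaci and M. hapla J2 mobility at day 5, 20 °C, and P. penetrans mobility at day 5, 20 °C, each relative to DMSO controls. M. hapla egg hatching at day 12, 25 °C, relative to the mean of 8 DMSO wells on the same plate.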

SMILES | proportion of mobile M. hapla J2
CC[C@H](C)[C@H]1O[C@]2(C=C[C@@H]1C)C[C@@H]1C[C@@H](C/C=C(\C)[C@@H](O[C@H]3C[C@H](OC)[C@@H](O[C@H]4C[C@H](OC)[C@@H](O)[C@H](C)O4)[C@H](C)O3)[C@@H](C)/C=C/C=C3\CO[C@@H]4[C@H](O)C(C)=C[C@@H](C(=O)O1)[C@]34O)O2.CO[C@H]1C[C@H](O[C@H]2[C@H](C)O[C@@H](O[C@@H]3/C(C)=C/C[C@@H]4C[C@@H](C[C@]5(C=C[C@H](C)[C@@H](C(C)C)O5)O4)OC(=O)[C@@H]4C=C(C)[C@@H](O)[C@H]5OC/C(=C\C=C\[C@@H]3C)[C@]54O)C[C@@H]2OC)O[C@@H](C)[C@@H]1O [abamectin] | 1.03
O=C(NCCc1ncc(C(F)(F)F)cc1Cl)c1ccccc1C(F)(F)F [fluopyram] | 0.653 (active)
CC(C)NC(=O)N1CC(=O)N(c2cc(Cl)cc(Cl)c2)C1=O [iprodione] | 1.03
CNC(=O)O/N=C(\SC)C(=O)N(C)C [oxamyl] | 0.936
